L3MBTL1 block = inhibitors of human L3MBTL1; AlphaScreen L3MBTL1–H3K9me1 peptide binding; Potency, µM (titrated, usually from 57.1 µM), usual class: inhibitors; 0.66% of 230,000 active; further: nearly all actives have a fitted effect of over 60% in size
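AlphaScreen assay: L3MBTL1 (50 nM final) was preincubated 30 min at room temperature with biotinylated H3(1-15)K9me1 peptide (75 nM final), then 30 min with library compounds; streptavidin donor and nickel chelate acceptor beads (10 ug/mL final) added, 30 min dark.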
KDM4E inh = inhibitors of human JMJD2E histone demethylase. Potency, µM (top dose mostly 57.1 µM), most hits filed as inhibitors. 1.6% of 230,000 active. JMJD2E catalytic domain, FDH-coupled NADH fluorescence (FDH is formaldehyde dehydrogenase). B2RXH2; active means well fitted inhibition curve with a large enough effect, not every such curve was filed as active; inconclusive means small, poorly fitted or top-dose-only effect, or another doubt; inactive means no such curve, though single readings can be large or run the other way; further: nearly all actives have a fitted effect of over 50% in size
Target sequence (B2RXH2 1-337 limits assumed): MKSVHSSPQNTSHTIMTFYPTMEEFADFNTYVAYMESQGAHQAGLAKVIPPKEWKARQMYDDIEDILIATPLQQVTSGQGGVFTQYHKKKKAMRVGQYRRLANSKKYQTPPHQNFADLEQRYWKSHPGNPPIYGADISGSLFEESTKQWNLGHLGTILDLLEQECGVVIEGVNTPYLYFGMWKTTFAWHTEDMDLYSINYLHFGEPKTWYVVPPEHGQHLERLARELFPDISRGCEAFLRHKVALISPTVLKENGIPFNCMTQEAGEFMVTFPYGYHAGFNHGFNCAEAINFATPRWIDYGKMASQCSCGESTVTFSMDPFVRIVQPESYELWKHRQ
APE1 inh-1 = inhibitors of human APE1 endonuclease; recombinant APE1, TAMRA/BHQ-2 abasic DNA cleavage fluorescence; Potency, µM (titrated, usually from 65.8 µM), most hits filed as inhibitors; 0.35% of 350,000 active; AID 2517; further: nearly all actives have a fitted effect of over 55% in size
Target sequence (P27695 whole entry, looked up): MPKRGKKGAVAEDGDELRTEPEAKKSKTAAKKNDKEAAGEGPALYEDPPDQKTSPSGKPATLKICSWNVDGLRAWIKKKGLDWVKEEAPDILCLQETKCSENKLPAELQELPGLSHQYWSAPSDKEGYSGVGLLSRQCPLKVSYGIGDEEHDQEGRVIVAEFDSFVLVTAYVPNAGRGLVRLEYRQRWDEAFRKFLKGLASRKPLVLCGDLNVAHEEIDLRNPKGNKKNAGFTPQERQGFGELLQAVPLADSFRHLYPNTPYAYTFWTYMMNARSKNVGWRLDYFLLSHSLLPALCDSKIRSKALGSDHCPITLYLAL
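Compound pre-exposure to 0.75 nM APE1, 15 min at ambient temperature. Reaction initiated with 50 nM TAMRA/BHQ-2 THF substrate, read immediately in kinetic mode, 525 nm excitation, 598 nm emission.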
RECQ1 inh = inhibitors of human RECQ1 DNA helicase; P46063; RECQ1 DNA unwinding, red fluorescence kinetic read; Potency, µM (titrated, usually from 57.3 µM), most hits filed as inhibitors; 0.54% of 240,000 active; AID 2549; further: nearly all actives have a fitted effect of over 30% in size
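50 nM RECQ1T1 preincubated 15 min with compound in Tris pH 8.0 buffer with MgCl2, DTT, Tween-20 and 2.5 ug/ml poly(dI-dC); started with 200 nM TAMRA/BHQ-2 forked duplex and 2 mM ATP. Unwinding read as fluorescence (525/598 nm), two reads 2 h apart.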
BLM inh = inhibitors of human Bloom syndrome helicase BLM. Potency, µM (doses to about 56.1 µM), hits mostly inhibitors. P54132. recombinant BLM DNA unwinding, fluorescence dequenching. AID 2528. 0.2% of 350,000 active; further: nearly all actives have a fitted effect of over 35% in size
DNA dye displace = counter-screen for APE1 inhibitors: DNA dye displacement; shares compounds with APE1 inh-1; DNA fluorescent dye displacement counterscreen, fluorescence; Potency, µM (highest dose often 28.5 µM), most hits filed as inhibitors; 7% of 480 active;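 further: loss of thiazole orange fluorescence as the dye is displaced from duplex DNA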
EndoIV counter = Endo IV (E. coli) inhibition counter-screen; 4% of 560 active; E. coli Endo IV, fluorogenic AP-site DNA cleavage; AID 2565; shares compounds with APE1 inh-1; Potency, µM (highest dose often 27.1 µM), hits mostly inhibitors
APE1 inh-2 = APE1 (human) endonuclease inhibition, confirmation; shares compounds with APE1 inh-1; purified APE1, fluorogenic abasic-site DNA cleavage; Potency, µM (doses to about 57.1 µM), actives largely listed as inhibitors; 44% of 750 active; further: nearly all actives have a fitted effect of over 30% in size
APE1 FP = compounds that displace a DNA probe from human APE1. Potency, µM (doses to about 28.5 µM), actives largely listed as inhibitors. APE1 binding to TAMRA-labelled double-stranded DNA, fluorescence polarization displacement. shares compounds with APE1 inh-1. 7% of 480 active
Of the large screens only hits and unclear results are named; the others gave an inactive call (follow-up assays come after a bar, where shown); ! = not confirmed by another sample. This excerpt belongs to a sample that is enriched for hits. Unless noted, the call rests on the fitted dose curve; in most records, active means well fitted curve in the direction sought with a large enough effect; inconclusive means small, poorly fitted or top-dose-only effect, or another doubt; inactive means no such curve, though single readings can be large; an effect the other way counts as inactive or inconclusive.

NC(=O)Cn1c(=O)n(Cc2ccco2)c(=O)c2c3c(sc21)CCCCC3	L3MBTL1 block inconclusive, APE1 inh-1 inconclusive, RECQ1 inh inconclusive, BLM inh inconclusive | DNA dye displace inconclusive | EndoIV counter inactive | APE1 inh-2 10µM | APE1 FP inconclusive
O=C(/C=C/c1ccccc1)c1cc(Br)ccc(=O)c1O	KDM4E inh 13µM, APE1 inh-1 inconclusive, RECQ1 inh 32µM (no result: L3MBTL1 block) | DNA dye displace inconclusive | EndoIV counter inactive | APE1 inh-2 inconclusive | APE1 FP inconclusive
Cc1cccc(-c2noc(CCC(=O)NC3CCCCC3)n2)c1	none (no result: L3MBTL1 block, KDM4E inh, RECQ1 inh)
CN=c1scc(C)n1/N=C/c1ccc(O)c(O)c1O	KDM4E inh 7.9µM, APE1 inh-1 7.1µM, RECQ1 inh 10µM, BLM inh inconclusive (no result: L3MBTL1 block) | DNA dye displace inconclusive | EndoIV counter inactive | APE1 inh-2 14µM | APE1 FP inactive
Cc1nc2nc(-c3ccccc3)cc(=O)n2[nH]1	none (no result: L3MBTL1 block)
Cc1ccc(C(=O)O)cc1-n1c(C)cc(C=O)c1C	L3MBTL1 block inconclusive, APE1 inh-1 inconclusive | APE1 inh-2 inconclusive
O=C(CCO)c1ccc(O)cc1	L3MBTL1 block 3.5µM, KDM4E inh inconclusive, APE1 inh-1 1.6µM, RECQ1 inh 25µM, BLM inh 25µM | DNA dye displace inactive | EndoIV counter inconclusive | APE1 inh-2 1.3µM | APE1 FP inactive
Cc1ccc(NC(=O)CSc2nc3ccccc3c3nc(CCc4c(C)n[nH]c4C)nn23)cc1F	BLM inh inconclusive (no result: L3MBTL1 block) | APE1 inh-2 inconclusive
CC1Cn2c(COc3ccccc3)nnc2S1 (centres undefined)	none
Cc1ccc(C)n1-c1ccc(C(=O)O)cc1	KDM4E inh 14µM, APE1 inh-1 14µM (no result: L3MBTL1 block) | APE1 inh-2 13µM
CCC1Oc2ccc(C)cc2N(CC(=O)NCCCN2CCCC2)C1=O (centres undefined)	none (no result: L3MBTL1 block, KDM4E inh, RECQ1 inh)
O=C(CSc1nc2ccc(Cl)cc2[nH]1)c1ccc2c(c1)OCO2	none
O=C(O)/C=C/c1ccc(O)c(O)c1	L3MBTL1 block inconclusive, KDM4E inh 0.56µM!, APE1 inh-1 inconclusive | DNA dye displace inactive | EndoIV counter inactive | APE1 inh-2 inconclusive | APE1 FP inactive
CCOc1ccccc1NC(=O)CN(C)S(=O)(=O)c1cccc2nsnc12	none | DNA dye displace inactive | EndoIV counter inactive | APE1 inh-2 inactive | APE1 FP inconclusive
COc1cccc([C@@H]2Oc3ccc(OC)cc3C[C@H]2OC(=O)NS(=O)(=O)c2ccc(C)cc2)c1	none (no result: L3MBTL1 block)
Cc1c(C(=O)O)c(O)cc2c1C(=O)c1c(O)c([C@H]3O[C@H](CO)[C@@H](O)[C@H](O)[C@H]3O)c(O)c(O)c1C2=O	KDM4E inh 7.9µM, APE1 inh-1 10µM!, RECQ1 inh 32µM! (no result: L3MBTL1 block) | DNA dye displace inconclusive | EndoIV counter inactive | APE1 inh-2 3.2µM | APE1 FP inconclusive
Cc1ccc(C(=O)Nc2c(C)nc3ccccn3c2=O)cc1C	none (no result: L3MBTL1 block, KDM4E inh, APE1 inh-1, RECQ1 inh)
C=C(C)C(=O)Nc1cccc(C2=NOC3(C2)C[C@@H](C(N)=O)N(C(=O)CCCCC)C3)c1 (some centres undefined)	APE1 inh-1 inconclusive, RECQ1 inh 25µM (no result: L3MBTL1 block) | APE1 inh-2 40µM
COc1cc(OC)c([C@@H]2O[C@H](CO)[C@@H](O)[C@H](O)[C@H]2O)c(OC)c1	none (no result: L3MBTL1 block)
C[C@@H]1OC(OC2CC[C@@]3(C)C(CC[C@@]4(C)C3CC=C3C5CC(C)(C)CC[C@]5(C(=O)OC5OCC(O)[C@@H](O)[C@@H]5OC5O[C@@H](C)[C@H](O[C@H]6OC(CO)C(O)C(O)C6O)C(O)C5O)C(O)C[C@@]34C)C2(C)C)C(O)C(O)[C@H]1OC1OCC(O)C(O)[C@H]1O (some centres undefined)	APE1 inh-1 28µM (no result: L3MBTL1 block) | DNA dye displace inactive | EndoIV counter inactive | APE1 inh-2 32µM | APE1 FP inactive
O=c1c(O)c(-c2ccc(O)c(O)c2)oc2cc(O)ccc12	KDM4E inh 14µM!, APE1 inh-1 inconclusive, RECQ1 inh 3.2µM! (no result: L3MBTL1 block) | DNA dye displace 2.8µM | EndoIV counter inactive | APE1 inh-2 0.89µM | APE1 FP inactive
CCOC(=O)c1ccc(NC(=O)CC2C(=O)N(c3ccc(C)cc3)C(=O)N2C2CCCCC2)cc1 (centres undefined)	none (no result: L3MBTL1 block, KDM4E inh, APE1 inh-1, RECQ1 inh)
CCCCC(=O)c1ccc(O)cc1	none (no result: L3MBTL1 block)
C#CCNC(=O)C1=C[C@@H](c2ccc(Br)cc2)[C@H](CCCO)[C@@H](OCC)O1	RECQ1 inh inconclusive
O=C(CSc1nc2cc(Cl)c(Cl)cc2[nH]1)c1ccc2c(c1)OCO2	APE1 inh-1 inconclusive | DNA dye displace inactive | EndoIV counter inactive | APE1 inh-2 inconclusive | APE1 FP inactive
CC1(C)Oc2cc(N)c([N+](=O)[O-])cc2O1	APE1 inh-1 32µM | DNA dye displace inactive | EndoIV counter inactive | APE1 inh-2 inactive | APE1 FP inactive
Cc1sc2ncnc(SCC(=O)NC(=O)NCc3ccco3)c2c1C	L3MBTL1 block inconclusive, APE1 inh-1 28µM, RECQ1 inh inconclusive | DNA dye displace inactive | EndoIV counter inactive | APE1 inh-2 inconclusive | APE1 FP inactive
CCOC(=O)CN1C(=O)N[C@@H](c2ccc(Br)cc2)C(C(=O)OC)=C1C	APE1 inh-1 inconclusive (no result: L3MBTL1 block)
C=C(C)C(=O)OCCCCCCOc1ccc(C(=O)O)cc1	none | APE1 inh-2 inconclusive
O=C1c2ccccc2C(=O)C1C1=Nc2ccccc2NC(c2ccccc2)C1 (centres undefined)	none
CO/N=C(\C(=O)N[C@@H]1C(=O)N2C(C(=O)O)=C(COC(C)=O)CS[C@@H]12)c1csc(N)n1	none (no result: L3MBTL1 block, APE1 inh-1) | DNA dye displace inactive | EndoIV counter inactive | APE1 inh-2 28µM | APE1 FP inactive
c1ccc(-c2nc(-c3ccccn3)nc(-c3ccccn3)n2)nc1	KDM4E inh inconclusive (no result: L3MBTL1 block)
Cc1ccc(NC(=O)Cn2c(SCc3cccc(F)c3)nc3ccncc32)c(C)c1	none (no result: L3MBTL1 block, KDM4E inh, APE1 inh-1, RECQ1 inh)
C=C(C)C(=O)Nc1ccc2c(c1)OCCOCCOCCO2	L3MBTL1 block 3.5µM, RECQ1 inh inconclusive, BLM inh inconclusive
O=C(/C=C/c1ccc(O)c(O)c1)O[C@H](Cc1ccc(O)c(O)c1)C(=O)O	KDM4E inh inconclusive, APE1 inh-1 0.13µM, RECQ1 inh 3.5µM, BLM inh 22µM (no result: L3MBTL1 block) | DNA dye displace inactive | EndoIV counter inactive | APE1 inh-2 0.63µM | APE1 FP inactive
O=C(COC(=O)c1ccc2ccccc2n1)Nc1ccccc1F	none (no result: KDM4E inh, RECQ1 inh, BLM inh)
CC1CN(c2c3c(nc4ncnn24)CCCC3)CC(C)O1 (centres undefined)	none
